This is an account of results in ChEMBL document CHEMBL4513216, “Probing the Open Global Health Chemical Diversity Library for Multistage-Active Starting Points for Next-Generation Antimalarials” (ACS Infect Dis, 2020).

Out of some 69,000 compounds screened, about 8,600 (12%) showed an effect of 50% or more. The full list was thinned out, with strong results kept by preference.

The test system of the test is Plasmodium berghei. The test is described as follows: Screen against P. berghei liver stage (PbLuc), transformed with Luciferase, at 10uM. The settings on record: tested at 10 uM. The test is classed as functional, HepG2.
On to `CCCC(=O)Nc1cnn(CC(=O)Nc2ccc(SC)cc2)c1`, for which the INHIBITION was found to be 14.3%. Under `CS(=O)(=O)NCC1CCCCN1C(=O)Nc1cccnc1N1CCCC1` (stereo unspecified) stands 34.7%; under `COc1ccc(-c2ncccc2C(=O)N2C[C@@H]3CC[C@H]2C3)cn1`, 29.1%; under `COc1ccc(CN2CCO[C@H]3[C@H](OCCN4CCCC4)CC[C@@H]32)cc1`, 0.618%. The result for `CN1CCN(C2CCN(CCOc3ccccc3)CC2)C1=O` reads 40.2%; that for `Cc1csc(CCNC(=O)Nc2cc(C(F)(F)F)c[nH]c2=O)n1`, 22%. The result for `CCc1ccc(C2CCCCCN2C(=O)CNC(=O)NC2CC2)o1` (stereo unspecified) reads 68%; that for `COc1ccc(C2CCN(Cc3cscn3)CC2)cc1`, 37.7%.

Consider `CCc1nc(CN2CC(C(=O)OC)O[C@H](C)C2)cs1` (stereo partly specified), for which the INHIBITION is recorded as 30.3%. Under `O=C(Cc1ccc2c(c1)CCO2)N1CCN(c2nccs2)CC1` stands 9.14%; under `Cc1noc(O)c1Cc1ccc2ccccc2c1`, -26.2%. The result for `Cc1cc(NC(=O)NCc2nccn2C)ccc1OC(C)C` reads 37.1%; that for `CCC(CC)C(=O)NS(=O)(=O)c1ccc(C#N)cc1C(F)(F)F`, 11.9%; that for `NC(=O)c1cnn2c(C3CCCN(C4CCOCC4)C3)ccnc12` (stereo unspecified), 10.51%. As to `Cc1nc(CN2CCC(N3CCN(C)C3=O)CC2)no1`, the INHIBITION amounted to 11.2%. Under `O=C(N1CCOCC1)N1CCC2(CC1)CN(c1ccccn1)CCO2` stands 67.2%; under `Cc1csc([C@@H]2C[C@@H]3CCN(C(=O)c4cccn4C)C[C@H]3O2)n1`, 50.7%.

Take `COc1c(C(=O)NC(C)CC(=O)c2cccs2)c(C)nn1C` (stereo unspecified): the INHIBITION was found to be 36.7%. On to `Cc1ncc(-c2ccnc(NC3CC3)n2)c(-c2cccnc2)n1`, for which the INHIBITION amounted to 2.6%. Under `CCC(C)(CC(=O)OC)NCc1cc(C)on1` (stereo unspecified) stands 56.6%; under `CN1CCO[C@@H]2CN(S(=O)(=O)c3ccccc3F)CC[C@@H]2C1`, 21.7%; under `Cc1ccc(CN2CC[C@@H](N3CCOCC3)[C@@H]2Cc2cccnc2)o1`, 12.1%. The result for `CC(C)(C)n1ncc2c1CCCC2NCc1ccc2ncccc2c1` (stereo unspecified) reads 72.8%. Under `CCc1c(C(=O)N2C[C@@H]3CC[C@H]2CN(c2cnccn2)C3)csc1C` stands -59.5%; under `Cc1cnc2c(C(=O)N3CCCC(OCc4ccccn4)C3)cnn2c1` (stereo unspecified), 37.9%.

With `CSCCc1n[nH]c2c1CN(S(=O)(=O)c1cn(C)c(C)n1)CC2`, the INHIBITION is -10.8%.

Turning to `CCc1nc2c(NCC3COc4ccccc4C3)ncnc2o1` (stereo unspecified), the INHIBITION is on record as 91.5%.

On to `CCc1n[nH]c(C2CN(C(=O)c3ccc(Cl)cn3)CCO2)n1` (stereo unspecified), for which the INHIBITION came out at 25.4%. On to `O=C(NCC1CCCO1)c1csc(Cc2ccccc2)n1` (stereo unspecified), for which the INHIBITION is -87.7%. Under `CN(Cc1ccccc1)C(=O)CCN1C[C@H](C2CC2)[C@@H](N(C)C)C1` stands 14.9%; under `Cc1ccc(C(=O)N2C[C@H]3CCC[C@@]3(COCc3ccncc3)C2)cn1`, 43.9%; under `CC(C)(C)SCCN1CC(=O)N2CC[C@@H](O)C[C@H]2C1=O`, 11.265%.

On to `COc1cc(-c2cnnc(NCCCOC(C)C)n2)cc(OC)c1OC`, for which the INHIBITION amounted to 57.9%. The result for `COc1ccc(C)cc1C(C)NC(=O)CCn1cncn1` (stereo unspecified) reads 19.2%; that for `CCc1nc(N2CCC3(CC2)[C@H](O)C[C@@H]3O)ncc1C`, -50.8%. Turning to `CC(C)(C)c1ccn(C2(C(=O)O)CCN(c3ncccc3C#N)CC2)n1`, the INHIBITION is 7.24%. Under `C=C(C)CNCC1(O)CCCN(Cc2ccc(F)c(F)c2)C1=O` (stereo unspecified) stands 41.7%; under `COc1cc(NC(=O)N(C)C(C2CC2)C2CC2)ncn1`, 88.4%. On to `Cn1nc(Br)c2c(NCCN)ncnc21`, for which the INHIBITION was 15.7%. Turning to `Cc1ccc(Nc2nccc(C3CCN(C(=O)CO)C3)n2)nc1` (stereo unspecified), the INHIBITION is on record as 40.6%. In the case of `N#Cc1ccnc(N2CCN(CC(O)c3ccccc3)CC2)c1` (stereo unspecified), the INHIBITION is -76.3%.

As for `CCN(CCn1c(=O)oc2ccccc21)CC1CCOCC1`, the INHIBITION is 64.9%.

`Cn1cc(C(=O)NCc2cn3c(n2)CN(Cc2ccccn2)CC3)cn1`: the INHIBITION is reported as 53%.

Regarding `O=C1NCC2(CCC(C(=O)N3CCCC(O)C3)CC2)Oc2ccccc21` (stereo unspecified), the INHIBITION was determined as 8.72%. Under `CN(c1ccc(C(N)=O)nn1)C1CCC1` stands -8.73%. As to `Fc1ccc(CN2CCn3cc(Cn4cccn4)nc3C2)cc1`, the INHIBITION stood at -53.6%. The result for `CCCNC(=O)C1CCN(Cc2csc(C(C)C)n2)CC1` reads 42%; that for `COCCS(=O)(=O)Cc1csc(NC(C)=O)n1`, 21.8%. The result for `CC(C(=O)N1CCC(Nc2cccnn2)CC1)n1ccnc1` (stereo unspecified) reads 23.4%; that for `O=C1COC2(CCN(Cc3ccoc3)CC2)CN1CCn1cccn1`, 0.804%. Regarding `CCC1c2cccn2CCN1C(=O)c1cc(OC)nc(OC)n1` (stereo unspecified), the INHIBITION is recorded as 19.7%. As for `CN(C)c1ccc(C(=O)N2CCN(CC(C)(C)O)CC2)nn1`, the INHIBITION is on record as 21.6%. Regarding `Cc1noc(C)c1CC(=O)N1CCCC(Cn2ccnc2C)C1` (stereo unspecified), the INHIBITION is 44.7%. Under `COc1ccc(OC)c(CN2CCc3nc4ccsc4c(=O)n3CC2)c1` stands 14.7%; under `Cc1cc(C[C@@H]2COC[C@H]2NCc2ccc(Cl)c(Cl)c2)on1`, 50.8%; under `COc1cccc(OCCn2c(C)c(C)oc2=O)c1`, 31.4%. Take `Cc1ccc(CN2CC[C@@H](O)[C@@H]2Cc2cnn(C)c2)o1`: the INHIBITION amounted to 22.9%. Under `O=C(c1ccc2c(c1)OCCO2)N1CCCC(n2ccnc2)C1` (stereo unspecified) stands 37.9%; under `O=C1C[C@H]2[C@@H](CCN2C(=O)Cc2ccccc2)N1Cc1cccnc1`, -6.05%; under `CC(=O)N1CCC(c2cc(C(F)(F)F)n3ccnc3n2)CC1`, -22.6%. The result for `Cc1nc(CN2CCCCC2CCc2ccc(O)cc2)co1` (stereo unspecified) reads 12.6%.

In the case of `Cc1cc(CN2CCC(N(C)Cc3noc(C4CC4)n3)C2)no1` (stereo unspecified), the INHIBITION turned out to be 33.3%. Under `COc1ccc(S(=O)(=O)N2Cc3c(CN(C)C)nn(C)c3C2)cc1` stands -6.23%; under `CCN(C)S(=O)(=O)NCC1(c2ccccc2Br)CC1`, 51%. The result for `CC(C)C(O)CNC(=O)CCCc1ccccn1` (stereo unspecified) reads 15.5%.

Regarding `CCc1noc(CN(C)Cc2ccc(N3CCCCC3)cc2)n1`, the INHIBITION turned out to be 61.8%. Under `c1ccc(-n2ccc(CNC3CCc4ncnn4C3)n2)cc1` (stereo unspecified) stands 16.45%; under `COc1ccc(Cl)cc1NCCC(=O)NCCNc1cnccn1`, 14.4%; under `Cc1cc(CN2CCc3nc(N4CCOCC4)nc(O)c3CC2)c(C)s1`, 90.7%. Under `COc1cccc(CNC(C)Cn2cccn2)c1OC` (stereo unspecified) stands 20.9%.

As for `c1ccc2c(c1)N(CC1CCOC1)CC21CCN(c2cnccn2)CC1` (stereo unspecified), the INHIBITION was determined as 84.7%.
